Assay results from PubChem BioAssay AID485313 (National Center for Advancing Translational Sciences (NCATS), 2010).
Hit rate of the full screen: of about 320,000 compounds, about 7,600 (2.4%) were called active. About 3% were inconclusive and are not listed. Calls follow the shape of the dose curve; as a rule, active = well fitted activation curve with a large enough effect; inconclusive = small, poorly fitted or top-dose-only effect; inactive = no such curve, though single readings can be large or run the other way. What follows is part of a selection rich in actives, with near analogues and random picks from the rest.

Test: qHTS Assay for NPC1 Promoter Activators; also: nearly all actives have a fitted effect of over 60% in size
Settings: Huh7 NPC1 promoter luciferase reporter, 24 h; series mostly up to 9.22 µM
How it was run: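 Luminescence from an NPC1 promoter-driven luciferase reporter in stably transfected Huh7 cells was measured after 24 h compound treatment at 37 °C, followed by 10 min ambient incubation with luciferase detection reagent.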
Potency is read from the fitted curve at half-maximal effect.

Potency, active:
O=C(c1cnn(-c2ccc(Cl)cc2)c1)c1ccccc1O 3.55 µM, Nc1c(C(=O)Nc2ccc3c(c2)OCCO3)nnn1Cc1ccccc1 3.16 µM, COc1ccc(NC(=S)N2N=CCC2c2ccccc2)cc1 (stereo not drawn) 1.41 µM, Cc1cc(NC(=O)CSc2nc3c(cc2C#N)CCCCC3)no1 1.41 µM, Cc1ccc(OCC(=O)Nc2ccc(-c3nnc(-c4ccco4)o3)cc2)cc1 2.82 µM, CSCCNC(=O)c1ccc2nc(Cc3ccccc3F)oc2c1 2.51 µM, COCc1nnc(NC(=O)c2ccc3c(c2)OCO3)s1 2.82 µM, O=[N+]([O-])c1ccc2nc(-c3ccccn3)[nH]c2c1 1.58 µM, CCc1ccc(NC2Nc3cc(C)nn3S2)cc1 (stereo not drawn) 2.82 µM, Cn1nccc1NS(=O)(=O)c1ccc(F)cc1 0.0003 µM, O=C(Nc1nc2ccccc2s1)c1ccc2c(c1)OCO2 0.562 µM, O=C(Nc1ccc2c(c1)OCCO2)C1CCCN(c2ncccn2)C1 (stereo not drawn) 0.398 µM, COc1ccc(/C=N/Nc2nc3ccccc3o2)cc1OC 2 µM, COc1cc(/C=N/O)ccc1OCc1ccc([N+](=O)[O-])cc1 2.51 µM

Potency, inactive:
Cc1cc(C)cc(NS(=O)(=O)c2ccc(F)cc2)c1, Cc1occc1-c1nnc(SCC(=O)NC2CCCCC2)o1, CN(Cc1ccccc1)C(=O)CSc1nc2ccccc2[nH]1, CCOC(=O)c1c(CNCc2ccccc2F)c2sc(C)cc2n1C, COc1ccc(CCCc2nnc(SCc3nc4ccccc4c(=O)[nH]3)n2C)cc1, O=C(OCC(=O)N1CCN(C(=O)c2ccco2)CC1)c1ccc(Cl)c(Cl)c1, CC1(C)O[C@@H]2[C@H](O1)[C@@H](CO)O[C@H]2n1c(N2CCCCC2)nc2c(N)ncnc21, Clc1ccc(-n2nnnc2-c2cnc(-c3ccccn3)nc2-c2cccs2)cc1, COc1ccc(C2=NN(C(=O)CSc3nnnn3C)C(c3ccco3)C2)cc1 (stereo not drawn), COc1cccc(-c2nnc(SCCOc3ccc4c(C)cc(=O)oc4c3)o2)c1, CCCCCC(=O)Nc1ccc(-c2cn3cccnc3n2)cc1, CN=c1scc(-c2cc(OC)ccc2OC)n1/N=C/c1c(C)[nH]c2ccccc12, CC1CCCCC12NC(=O)N(CC(=O)Nc1ccc(S(=O)(=O)Nc3ncccn3)cc1)C2=O (stereo not drawn), Cc1ccc(NC(=O)C(c2ccccc2)N2CCN(C(=O)c3ccco3)CC2)cc1 (stereo not drawn), Cc1nnc(SCc2nc3ccccc3nc2C)s1, Cc1cccc(C)c1OC(=O)CSc1nnc(-c2ccccc2)o1, COc1ccc(OC)c(-c2csc(NC(=O)COC(=O)C3CC3)n2)c1, CCC1CCC2(CC1)NC(=O)N(CC(=O)Nc1ccc(OC)cc1)C2=O (stereo not drawn), CCCn1c(CCNc2nc(-c3ccc(OC)cc3)cs2)nc2ccccc21, CSc1ccccc1OCc1cc(C(=O)N(C)CCc2c(C)n[nH]c2C)no1, Cc1ccccc1NC(=O)NNC(=O)OC(C)(C)C, CN(C(=O)COC(=O)CCCc1c[nH]c2ccccc12)c1c(N)n(Cc2ccccc2)c(=O)[nH]c1=O, COc1ccc(Cl)cc1NC(=O)CN(C)C(=O)c1cc(-c2cccs2)nn1-c1ccccc1, COC(=O)c1ccc(N2CCOCC2)c(NC(=O)c2ccc3c(c2)OCCO3)c1, CCOc1nnc(C)c2c(C)n(-c3cccc(Cl)c3)nc12, O=C(Nc1ccc(Br)cn1)c1ccc([N+](=O)[O-])o1, O=C(COC(=O)c1ccc2c(c1)OCCO2)NCc1ccccc1, Nc1ccn(C2CC(O)C(CO)O2)c(=O)n1 (stereo not drawn), CC(C)[C@@H](C(=O)O)N(Cc1cccc(CN([C@H](C(=O)O)C(C)C)S(C)(=O)=O)c1)S(C)(=O)=O, COc1ccc(Cn2c(O)c(/C=C3/C=CC=N3)c(=O)[nH]c2=O)cc1, CC1(C)Cc2ccccc2/C(=C/C(=O)c2ccccc2)N1, COc1ccc(CC(=O)c2ccc(O)cc2O)cc1OC, COc1ccc(CCNC(=O)CSc2nnc(CNC(=O)c3cccs3)o2)cc1OC, CCOC(=O)[C@H]1[C@H]2COc3ccc(C)cc3[C@@H]2N2C(=O)CN(Cc3ccc(F)cc3)C(=O)[C@@]12C, CC(=O)Oc1ccc(-c2cccc(C(=O)N3CCCCC3)c2)cc1, Cc1ccnc(N2C(=O)c3ccc([N+](=O)[O-])cc3C2=O)c1, CCOc1ncccc1C(=O)OCC(=O)Nc1cccc(S(=O)(=O)N2CCCCCC2)c1, O=C(O)c1[nH]c2ccccc2c1C(c1cccc(O)c1)c1c(C(=O)O)[nH]c2ccccc12, N#Cc1ccccc1S(=O)(=O)N1CCN(Cc2c(O)ccc3ccccc23)CC1, COc1ccc([C@H]2CC(=O)C=C(/C=C/c3ccccc3)C2)cc1, CCCn1nc(C(=O)OCc2nc(N)nc(Nc3ccccc3C)n2)c2ccccc2c1=O, COc1ccccc1-c1sc2ccccc2c1-c1ccc(C(C)=O)cc1, COc1ccc(-n2c(-c3ccc(OC)c(OC)c3)n[nH]c2=S)cc1, CCS(=O)(=O)Nc1cccc(-c2cc(-c3ccccc3)c3cc(C)ccc3n2)c1, Nc1ccn(CC(=O)N2CCN(c3ccccn3)CC2)c(=O)n1, Cc1ccc(NS(=O)(=O)c2ccc(F)cc2)nc1, O=C(NNC(=O)c1ccc(-n2cncn2)c([N+](=O)[O-])c1)c1ccccc1, O=C(OCC(=O)N1CCCCCC1)c1cnc(Cl)c(Cl)c1, Cc1ccc(C(CC(=O)O)NC(=O)c2ccc(S(=O)(=O)N3CCCC3)cc2)cc1 (stereo not drawn), O=C(CSCc1ccc(Cl)cc1)N1CCN(Cc2ccc3c(c2)OCO3)CC1, Nc1c(C(=O)NCc2ccccc2)sc2nc3c(cc12)C(=O)CCC3, COCCN1C(=O)C(=O)/C(=C(/O)c2ccc(S(=O)(=O)N3CCCCC3)cc2)C1c1ccc(OC)c(OC)c1 (stereo not drawn), COC(=O)c1ccc(COC(=O)CNC(=O)c2cccc(OC)c2)o1, CC(=O)c1sc(NC(=O)CCN2C(=O)C3CC=CCC3C2=O)nc1-c1ccccc1 (stereo not drawn)
